This is part of a sample that, as a whole, favours compounds with a hit. Of some 83,000 tested, about 20% had one in any assay.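 48-hour exposure, single concentration, 96-well plates; percent growth endpoint where 0 means no net growth. Active: below 10.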 Unmarked numbers belong to inactive results. Calls of active or inactive are those of the source.
How the values were obtained:
Experiment in all cases: NCI-60 one-dose screen, 48 h (100 = growth as untreated, 0 = no growth, -100 = all killed)
Details in all cases: 10 µM unless noted
[1] = system: SK-MEL-2 melanoma
[2] = system: EKVX NSCLC
[3] = system: SN12C renal
[4] = system: UO-31 renal
[5] = system: TK-10 renal
[6] = system: ACHN renal
[7] = system: CAKI-1 renal
[8] = system: A498 renal
[9] = system: CCRF-CEM leukemia
[10] = system: MOLT-4 leukemia
[11] = system: RPMI-8226 leukemia
[12] = system: OVCAR-8 ovarian
[13] = system: OVCAR-5 ovarian
[14] = system: OVCAR-4 ovarian
[15] = system: SK-OV-3 ovarian
[16] = system: IGROV1 ovarian
[17] = system: OVCAR-3 ovarian
[18] = system: HS 578T breast
[19] = system: NCI/ADR-RES ovarian

SMILES | growth [1] | growth [2] | growth [3] | growth [4] | growth [5] | growth [6] | growth [7] | growth [8] | growth [9] | growth [10] | growth [11] | growth [12] | growth [13] | growth [14] | growth [15] | growth [16] | growth [17] | growth [18] | growth [19]
OC(COc1ccccc1Cl)COc1ccccc1Cl | 107% | 106% | 97% | 82.1% | 102% | 97.3% | 106% | 85.2% | -46.3% (active) | 92.3% | 81.5% | 109% | 81.9% | 105% | 107% | 96.7% | 118% | 102% | 95.9%
Nc1n[nH]c(-c2cc(Cl)ccc2O)c1-c1ccccc1 | 75.9% | 72.6% | 86.5% | 61.9% | 106% | 61.3% | 79.7% | 101% | 85.2% | 72.7% | 91.1% | 91% | 67.4% | 86.3% | 96.7% | 96% | 107% | 85.3% | 79.3%
COc1ccc(/C=C/c2c(C(=O)/C=C/c3cccs3)c(C)nc3ccccc23)cc1 | 89.6% | 84.8% | 79.1% | 56.4% | 116% | 82.2% | 57.2% | 53.3% | 64.5% | 60.1% | 56.6% | 77% | 97% | 68.7% | 79.7% | 46% | 83.6% | 84.1% | 74.1%
C=CCNc1nc(NN2C(=O)c3cccc4cccc(c34)C2=O)nc(-n2cnc3ccccc32)n1 | 98.9% | 62.8% | 60.4% | 14.3% | 102% | 64.8% | 51.5% | 32.4% | 83.8% | 56% | 65.7% | 81.5% | 77.2% | 52.5% | 40.9% | 46.7% | 84.5% | 35.9% | 72%
CCN(CC)S(=O)(=O)c1cccc(-c2ccc3c(NC(=O)C4CC4)n[nH]c3c2)c1 | -16.9% [6.25 µM] (active) | 27.5% [6.25 µM] | 38.8% [6.25 µM] | 36% [6.25 µM] | 35.4% [6.25 µM] | 27.2% [6.25 µM] | 37.7% [6.25 µM] | 9.92% [6.25 µM] (active) | 17.6% [6.25 µM] | 10.4% [6.25 µM] | 11% [6.25 µM] | 14.7% [6.25 µM] | 51.6% [6.25 µM] | 18.7% [6.25 µM] | 28.6% [6.25 µM] | 34.7% [6.25 µM] | 17.3% [6.25 µM] | 23.8% [6.25 µM] | 79.7% [6.25 µM]
COc1cc(/C=N/NC(=O)Cn2c(C(C)C)nc3ccccc32)ccc1O | 105% | 103% | 94.7% | 84.5% | 106% | 99.6% | 91.8% | 81.9% | 94.5% | 93.6% | 87% | 98.8% | 94.6% | 108% | 100% | 91.1% | 108% | 98.2% | 99.3%
COc1ccc(C2C(c3nn[nH]n3)=C(N)Oc3c2ccc2ccccc32)cc1 (centres undefined) | 61.5% | 83.4% | 64.9% | 45.1% | 43.8% | 68.6% | 34.3% | 26.5% | 75.3% | 52.6% | 66.5% | 83.8% | 104% | 83.7% | 79.5% | 53.6% | 64.7% | 76.4% | 28.3%
CC1=C([Se]CC(OC(=O)CC[Se]c2ccccc2)C(=O)NCCCCCC(=O)OCc2ccccc2)C(=O)c2ccccc2C1=O (centres undefined) | 47.8% | 27.1% | 13.4% | 15.4% | 40.9% | 23.8% | 32.2% | 71.9% | 9.75% (active) | 17.1% | 49.1% | 10.6% | 39.7% | 42.5% | 39.4% | 15.9% | -3.7% (active) | -13.4% (active) | 11.9%
COc1ccc(Nc2nnc(SCc3ccccc3F)s2)cc1 | 82.9% | 94.9% | 107% | 78.6% | 123% | 106% | 103% | 91.4% | 76.4% | 94.8% | 71.6% | 100% | 92.8% | 99.4% | 90.9% | 8.8% (active) | 111% | 98% | 99.1%
COc1ccc(/C=N\NC(=O)c2cc(-c3ccc(Br)cc3)n(-c3ccc(S(N)(=O)=O)cc3)n2)cc1 | 54.3% | 61.2% | 63% | 50.1% | 29.1% | 44.3% | 26.3% | -6.38% (active) | 55.6% | 62.3% | 61.1% | 72% | 82.5% | 57.6% | 74.1% | 46.2% | 21.2% | 22.4% | 31.4%
CC1=NOC(=O)/C1=C\c1ccc(O)cc1 | 113% | 104% | 101% | 85.7% | 102% | 101% | 95.4% | 86.7% | 94.1% | 102% | 109% | 98.3% | 99.8% | 106% | 103% | 104% | 103% | 98.3% | 106%
CS(=O)(=O)c1ccc(Nc2nc(N[C@H]3CCCC[C@H]3N)nc3cc[nH]c(=O)c23)cc1 | -40% (active) | 13.5% | 3.77% (active) | 108% | 44.6% | 95.2% | 90.7% | 51.8% | 3.99% (active) | 3.74% (active) | 62.9% | 13.6% | -6.49% (active) | -3.9% (active) | 32.8% | 1.3% (active) | -45.2% (active) | 22.2% | 102%
COc1cc(CCC[P+](c2ccccc2)(c2ccccc2)c2ccccc2)cc2c1OCO2 | 6.71% (active) | 28.3% | 35.9% | 88.2% | 19.5% | 91.8% | 86% | 45.9% | 41.3% | 53.5% | 9.71% (active) | 29.5% | 59.1% | 12.4% | 82.4% | 28.8% | 19.7% | 45.5% | 101%
CCN(CC)CCCC(C)Nc1c2ccc(Cl)cc2nc2ccc(O)cc12 (centres undefined) | 52.6% | 48.6% | 30.8% | 34.4% | 55% | 24.2% | 70.9% | 90.7% | 48.3% | 7.11% (active) | 21.8% | 30.1% | 74.3% | 24.6% | 58.1% | 53.8% | 54.8% | 58% | 77.3%
O=C(Cc1ccc(F)c(F)c1)Nc1cc(C2(C(F)(F)F)CC2)nn1Cc1ccccc1 | -32.9% (active) | 6.62% (active) | 6.15% (active) | -3.87% (active) | 3.48% (active) | -13.2% (active) | -18.4% (active) | -34% (active) | 20.1% | 8.42% (active) | 3.57% (active) | 6.55% (active) | 2.55% (active) | 10.2% | -24.7% (active) | 30.3% | 7.3% (active) | -2.64% (active) | 4.36% (active)
Cc1c(C(=O)OC(=NC2CCCCC2)NC2CCCCC2)sc2c1c(=O)nc1c(C#N)n[nH]n12 | 93.6% | 109% | 117% | 79.6% | 117% | 106% | 101% | 119% | 300% | 99.7% | 137% | 104% | 75.8% | 105% | 106% | 84.6% | 105% | 104% | 106%
